Among all 2,300 compounds or so, about 180 (7.8%) were called active.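 How the source made its calls: active means average inhibition of at least 30% in the single-concentration confirmation test; inactive means the rest.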 A selection follows.
Target: DNA (cytosine-5)-methyltransferase 1 (Homo sapiens) (UniProt P26358)
Experiment: DNMT1 methyltransferase inhibitor retest, confirmation, biochemical, molecular beacon, fluorescence, single concentration (AID 602385)
Conditions: DNMT1 molecular beacon HinP1I cleavage, at 10 µM, hits give high values

Chain of DNA (cytosine-5)-methyltransferase 1 (Homo sapiens) (P26358 504-1616 limits assumed): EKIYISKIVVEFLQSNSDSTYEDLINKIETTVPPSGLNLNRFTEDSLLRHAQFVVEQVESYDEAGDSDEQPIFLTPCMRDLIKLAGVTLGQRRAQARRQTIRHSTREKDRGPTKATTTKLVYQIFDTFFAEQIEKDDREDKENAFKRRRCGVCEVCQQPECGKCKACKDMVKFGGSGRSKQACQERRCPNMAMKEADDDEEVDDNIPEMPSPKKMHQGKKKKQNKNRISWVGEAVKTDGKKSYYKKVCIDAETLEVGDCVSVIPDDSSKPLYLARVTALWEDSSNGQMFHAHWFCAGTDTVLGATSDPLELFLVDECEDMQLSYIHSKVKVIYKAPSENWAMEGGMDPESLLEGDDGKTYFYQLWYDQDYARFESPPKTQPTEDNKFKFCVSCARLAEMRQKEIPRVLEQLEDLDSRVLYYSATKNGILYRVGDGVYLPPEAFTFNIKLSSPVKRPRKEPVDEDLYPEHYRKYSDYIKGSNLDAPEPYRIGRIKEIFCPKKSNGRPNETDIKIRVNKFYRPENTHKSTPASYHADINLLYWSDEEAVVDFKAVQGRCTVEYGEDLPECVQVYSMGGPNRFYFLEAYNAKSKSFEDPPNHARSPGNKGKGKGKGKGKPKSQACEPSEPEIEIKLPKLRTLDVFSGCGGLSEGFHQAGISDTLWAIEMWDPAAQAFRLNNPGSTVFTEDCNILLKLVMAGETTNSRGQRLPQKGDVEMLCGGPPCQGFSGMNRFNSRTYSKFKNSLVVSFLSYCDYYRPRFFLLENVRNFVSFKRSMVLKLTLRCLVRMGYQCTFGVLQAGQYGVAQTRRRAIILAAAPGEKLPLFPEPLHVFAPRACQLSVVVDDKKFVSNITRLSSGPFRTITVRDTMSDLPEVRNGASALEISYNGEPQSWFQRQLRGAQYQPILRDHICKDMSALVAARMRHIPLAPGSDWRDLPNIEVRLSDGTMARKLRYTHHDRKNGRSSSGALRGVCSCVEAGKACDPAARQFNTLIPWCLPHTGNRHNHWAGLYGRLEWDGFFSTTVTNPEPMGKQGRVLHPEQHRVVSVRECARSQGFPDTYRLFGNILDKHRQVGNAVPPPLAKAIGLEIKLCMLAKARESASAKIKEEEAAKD

SMILES	inhibition
CCOc1cc(NC(=O)c2ccco2)c(OCC)cc1NC(=O)COc1ccccc1	0.94% (inactive)
Cc1ccccc1-n1cc(CNC(=O)CC2C(=O)NCCN2C/C=C/c2ccccc2)cn1 (centres undefined)	0.15% (inactive)
NNc1cccc(C=Cc2ccccc2)cc1=O	1.25% (inactive)
COc1ccc(Cc2nnc(NC(=O)Cc3cccs3)s2)cc1	87.7% (active)
COc1ccc(Br)cc1/C=N/Nc1ccc(S(=O)(=O)Nc2ccccc2C(=O)O)cc1[N+](=O)[O-]	97.7% (active)
CCOC(=O)C(NC(=O)CC(C)C)(Nc1sc2c(c1C(N)=O)CCCC2)C(F)(F)F (centres undefined)	38.7% (active)
CCNC(=O)C1CCCN(C(=O)c2cc(F)ccc2C)CC1 (centres undefined)	2.4% (inactive)
O=C(Nc1cccc(F)c1)c1cc(-c2ccco2)nc2ccccc12	1.53% (inactive)
Cc1ccccc1NC(=O)CN1C(=O)N/C(=C\c2cccn2-c2cccc(C(=O)O)c2)C1=O	34.7% (active)
CC(Oc1ccccc1)C(=O)Nc1oc(-c2ccco2)c(-c2ccco2)c1C#N (centres undefined)	1.51% (inactive)
CC(C)(C)NC(=O)CSC(=Nc1ccccc1F)NC#N	5.5% (inactive)
c1ccc2cc3[nH]c(CN4CCCCC4)nc3cc2c1	3.8% (inactive)
CC1(C(=O)NS(=O)(=O)c2ccccc2)CCN1C(=O)C/C=C/c1ccccc1 (centres undefined)	0.79% (inactive)
O=C(COc1ccc(/C=N/NC(=O)c2ccc(O)cc2)cc1)Nc1ccc([N+](=O)[O-])cc1	39.5% (active)
O=C(Nc1cccc(-c2nc3ccccc3[nH]2)c1)c1ccc(C(=O)Nc2cccc(-c3nc4ccccc4[nH]3)c2)cc1	7.67% (inactive)
Cc1ccc(N=C2NC(=O)/C(=C/C=C/c3ccco3)S2)cc1C	10.4% (inactive)
O=C(c1cccs1)N1CCC(c2nc3ccccc3s2)CC1	1.54% (inactive)
O=C(COC(=O)c1ccc(F)cc1F)Nc1ncccn1	2.67% (inactive)
Cc1ccc(/C=C/C(=O)Nc2ccc([N+](=O)[O-])c(NC(=O)/C=C/c3ccc(C)o3)c2)o1	40.8% (active)
C/C(=N\Nc1ccc(S(N)(=O)=O)cc1[N+](=O)[O-])c1cccs1	1.78% (inactive)
Cc1ccc(-c2cc(C(=O)NCc3cn(C)nc3C)c3cc(Br)ccc3n2)cc1	8.12% (inactive)
CC1CN(C(=O)c2ccccc2NS(=O)(=O)c2cccc([N+](=O)[O-])c2)CC(C)O1 (centres undefined)	1.75% (inactive)
C=C(C)C(=O)Nc1cccc(C2=NOC3(C2)C[C@H](C(N)=O)N(C(=O)C(c2ccccc2)c2ccccc2)C3)c1 (some centres undefined)	20.2% (inactive)
CCOC(=O)c1cccc(NC(=O)C2CCCN(S(=O)(=O)c3cnc[nH]3)C2)c1 (centres undefined)	1.94% (inactive)
COc1ccc2c(c1)c(=O)c(C(=O)c1ccc(Cl)cc1)cn2CC(=O)Nc1ccc(F)cc1	0.08% (inactive)
COc1ccc(OCC(=O)NNC(=O)c2ccc(-c3ccccc3)cc2)cc1	1.62% (inactive)

SMILES	inhibition
COc1ccc(C(=O)OCC(=O)Nc2cccc(C(C)=O)c2)cc1OC	5.6% (inactive)
CSc1ccc(CNC(=O)c2ccc(NC(=O)C3=CSCCO3)cc2)cc1	5.27% (inactive)
CCOc1ccccc1/C=c1\sc2nc(-c3ccco3)nn2c1=O	5.32% (inactive)
C=CC[C@@H](CC(=O)N[C@H](CO)Cc1ccccc1)C(=O)N[C@@H](COC(=O)[C@@H](CC=C)Cc1ccc(F)cc1)Cc1c[nH]c2ccccc12	5.95% (inactive)
COc1ccc(NC(=O)CN(C)C(=O)c2cc(C3CC3)nn2-c2ccccc2)cc1	-1% (inactive)
CC(=O)c1ccc(NC(=O)c2ccc3c(Cl)c4c(nc3c2)CCCC4)cc1	2.16% (inactive)
O=C(CSc1nc2ccccc2c(=O)[nH]1)Nc1nc(-c2ccc(Br)cc2)cs1	41.9% (active)
O=C(Nc1nc(-c2ccco2)c(-c2ccco2)s1)c1ccco1	6.2% (inactive)
Cc1onc(-c2ccccc2)c1C(=O)Nc1ccccc1C#N	1.14% (inactive)
CN(Cc1nc2ccc(F)cc2[nH]1)Cc1nc(CC2CC2)no1	4.53% (inactive)
CCN1C(=O)c2cccc3c(N)ccc1c23	2.42% (inactive)
Cc1nnc(N/N=C/c2cccs2)[nH]c1=O	2.68% (inactive)
CS(=O)(=O)c1ccc2c(c1)SC1=NC(=O)/C(=C/c3ccco3)C(=N)N12	16.9% (inactive)
CC1(C)Cc2nc3sc4c(SCC(=O)NC(c5ccccc5)c5ccccc5)ncnc4c3cc2CO1	2.65% (inactive)
COc1ccc(CC(=O)Nc2ccc(-c3nnc(-c4ccccc4)o3)cc2)cc1	3.13% (inactive)
N#Cc1ccccc1CN1C(=O)S/C(=C/c2cccn2-c2cccc(C(=O)O)c2)C1=O	12.5% (inactive)
O=C(COc1ccc([N+](=O)[O-])cc1)Nc1ccc(N2CCCC2)cc1	6.61% (inactive)
O=C(Cn1nnc(-c2ccccc2)n1)N/N=C/c1ccc(-c2ccc(Cl)cc2)o1	2.46% (inactive)
Cc1ccc(CNC(=O)CSc2nnc3c(n2)[nH]c2ccc(F)cc23)cc1	1.24% (inactive)
C=CC1=C(C(=O)O)N2C(=O)[C@@H](NC(=O)/C(=N\OCC(=O)O)c3csc(N)n3)[C@H]2SC1	4.47% (inactive)
O=C(COC(=O)CCC(=O)c1cccs1)NCc1ccco1	3.72% (inactive)
C=CCn1c(=S)[nH]c2scc(-c3ccco3)c2c1=O	8.63% (inactive)
Cc1ccc(C(=O)NNC(=O)c2cc3cc4ccccc4nc3s2)cc1	3.71% (inactive)
Cc1ccc(Cc2cncc(O)c2)cc1S(=O)(=O)O	2.5% (inactive)
COc1ccc(NC(=O)CCn2ccnc2)c(OC)c1	3.76% (inactive)
O=C(Oc1ccc(-c2nc(-c3ccccn3)no2)cc1)c1ccccc1	29% (inactive)

SMILES	inhibition
NC(CSC(c1ccccc1)(c1ccccc1)c1ccc(-c2ccccc2)cc1)C(=O)O (centres undefined)	30.5% (active)
O=C1CCCC(O)=C1C=NCCc1ccccc1	0.99% (inactive)
CCCCNC(=O)CCn1c(=O)c2ccccc2n(Cc2cc(C)ccc2C)c1=O	2.63% (inactive)
O=C(CN1CCCSc2ccccc21)N1CCN(S(=O)(=O)c2cccc(F)c2)CC1	2.39% (inactive)
O=C(NNc1ccccn1)c1ccc(Cl)nc1	0.99% (inactive)
O=C(CCN1C(=O)C2C3C=CC(C3)C2C1=O)Nc1ccccc1F (centres undefined)	1.42% (inactive)
CCOc1ccc(CN2CCC(n3nccc3NC(=O)C3CC3)CC2)cc1CO	4.07% (inactive)
CCc1nn(-c2cc(Oc3cccc4ccccc34)nc(-c3ccccc3)n2)c(N)c1C#N	-0.43% (inactive)
C=Cc1ccc(C(=O)N2CCCC(CCC(=O)N3CCN(c4ccccn4)CC3)C2)cc1 (centres undefined)	1.51% (inactive)
Oc1c(C(c2ccco2)N2CCC3(CC2)OCCO3)sc2ncnn12 (centres undefined)	1.28% (inactive)
CCN1CCN(Cc2nc3c(c(=O)n(C)c(=O)n3C)n2CC(=O)c2ccccc2)CC1	0.76% (inactive)
O=C(CCS(=O)(=O)c1ccc(Br)cc1)NCCc1ccc(Cl)cc1	3.33% (inactive)
CCCCCCc1cc2cc(-c3nnc(-c4ccccc4)o3)c(=O)oc2cc1O	1.72% (inactive)
CCOC(=O)/C(C#N)=C/c1ccc(OCC(=O)Nc2ccccc2)c(OC)c1	4.96% (inactive)
CCc1ccc(NC(=O)CS(=O)CC(=O)NCCCc2ccccc2)cc1 (centres undefined)	2.37% (inactive)
CC(=O)Nc1ccc(SCC(=O)NC(=O)c2ccc(Cl)cc2)cc1	2.15% (inactive)
CCC/C=C(\CCC)C(NC(=O)Cc1ccccc1)c1ccc(C(=O)OC)cc1 (centres undefined)	1.76% (inactive)
COc1ccc(OC)c(NC(=O)c2cc(-c3cc(F)ccc3OCC3CCCO3)n[nH]2)c1 (centres undefined)	3.2% (inactive)
Cc1ccc(-c2nnc(-c3ccc(NC(=O)c4cccs4)cc3)o2)cc1	3.86% (inactive)
COc1ccc(/C=C2\SC(=N)N(c3ccc(F)cc3)C2=O)cc1	-0.37% (inactive)
c1coc(-c2nc3nc4ccccc4n3nc2-c2ccco2)c1	0.83% (inactive)
COc1cccc(C(=O)Nc2ccc(N3CCCC3)cc2)c1	20.5% (inactive)
c1ccc2cc3c(NCCN4CCOCC4)ccnc3cc2c1	23.4% (inactive)
O/N=C1\CC2(Cc3nonc31)OCCO2	2.08% (inactive)
O=C(c1ccc(CS(=O)(=O)c2ccccc2)o1)N1CCN(c2ccccc2)CC1	0.25% (inactive)
O=C(COC(=O)/C=C/c1cn(-c2ccccc2)nc1-c1cccnc1)Nc1ccc(Cl)cc1Cl	1.69% (inactive)

SMILES	inhibition
COc1ccc(C(=O)/C=C/c2ccc(-c3ccccc3)cc2)cc1CSCC(=O)O	28.4% (inactive)
COc1ccc(CC(=O)Nc2ccc(-c3nnc(-c4ccc(C)cc4)o3)cc2)cc1	-0.08% (inactive)
COC(=O)CCCCC1=CCC2C(=O)C=C(O)C2C1 (centres undefined)	13.6% (inactive)
Cc1cc(O)c(C(=O)/C=C/c2c(F)c(F)c(F)c(F)c2F)c(=O)o1	15.6% (inactive)
COc1ccc2sc(-c3ccc(S(C)(=O)=O)cc3)c(-c3ccc(C(N)=O)cc3)c2c1	2.28% (inactive)
CCOC(=O)c1c(NC(=S)NC(=O)/C=C/c2cccs2)sc(C)c1C	0.76% (inactive)
COc1ccc2[nH]c(=O)c(-c3noc(-c4ccc(F)cc4)n3)cc2c1	0.63% (inactive)
COc1ccc(Cl)cc1NC(=O)CCS(=O)(=O)c1ccc(Br)cc1	21.9% (inactive)
O=C(CCNC(=O)c1ccccc1)NN=Cc1ccc(Br)o1	2.65% (inactive)
Cc1ccc2[nH]c(=O)c(-c3nc4c(C)cccn4c3NCc3ccco3)cc2c1	-1.18% (inactive)
CCOC(=O)N1CC=C2C(C#N)=C(N)C(C#N)(C#N)[C@H](c3cccs3)[C@H]2C1	9.81% (inactive)
O=c1[nH]c(/C=C/c2cccc(Br)c2)nc2ccccc12	3.81% (inactive)
COc1ccc(-n2c(SCC(=O)Nc3sc4c(c3C#N)CCCC4)nnc2-c2ccc(O)cc2)cc1	18.9% (inactive)
CCOc1cc(CN2CCCC(CO)(Cc3ccc(F)cc3F)C2)ccc1OC (centres undefined)	1.12% (inactive)
CCN(C(=O)CSc1nc(N)cc(=O)[nH]1)C1CCS(=O)(=O)C1 (centres undefined)	4.21% (inactive)
CC(C)(C)N(Cc1ccccc1)C(=O)c1ccncc1	0.76% (inactive)
O=C(COC(=O)c1ccccc1O)NCc1ccco1	3.59% (inactive)
Cc1cc2nc(-c3ccco3)c(Cc3cccc(F)c3)n2c(C)c1Br	7.28% (inactive)
Nc1cc2c(cc1Br)-c1ccc(F)cc1C2=O	-0.64% (inactive)
NC1=CC(=O)C(=O)c2cccnc21	58.8% (active)
COc1cc(-c2nnc(NC(=O)CS(=O)(=O)c3ccc(Cl)cc3)o2)cc(OC)c1OC	7.33% (inactive)
CC(=O)Nc1ccccc1Sc1ccc2c3c(cccc13)C(=O)N(c1ccc(C)cc1)C2=O	1.49% (inactive)
Cc1ccc2cc(C)c(N3CCC(C)CC3)nc2c1	1.43% (inactive)
CN(C)/C=C(/C(=O)c1ccc(Cl)cc1)S(=O)(=O)c1ccccc1	5.43% (inactive)
CN(CCOc1ccccc1)C(=O)c1cc(-c2ccco2)nc2ccccc12	3.76% (inactive)
C=CCn1c(=NC(=O)c2ccc(S(=O)(=O)N3CCCC3)cc2)sc2cc(NC(C)=O)ccc21	1.72% (inactive)

Source: PubChem BioAssay AID602385 (Sanford-Burnham Center for Chemical Genomics, 2012)
